Laboratory results as given in PubChem BioAssay (NCI).
Compounds without any hit were thinned out: in the full panel of roughly 83,000, 20% have a hit.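 The test compound was applied at a single concentration to cells in 96-well plates for 48 hours, and percent growth was recorded.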 Unmarked numbers belong to inactive results. Activity calls are given as the source filed them. Rule for the calls: active = growth percent below 10; inactive = the rest.

Experiments:
Test in all cases: NCI-60 one-dose screen, 48 h (100 = growth as untreated, 0 = no growth, -100 = all killed)
Settings in all cases: 10 µM unless noted
SR leukemia = system: SR leukemia
RPMI-8226 leukemia = system: RPMI-8226 leukemia
OVCAR-8 ovarian = system: OVCAR-8 ovarian
OVCAR-5 ovarian = system: OVCAR-5 ovarian
OVCAR-4 ovarian = system: OVCAR-4 ovarian
SK-OV-3 ovarian = system: SK-OV-3 ovarian
IGROV1 ovarian = system: IGROV1 ovarian
OVCAR-3 ovarian = system: OVCAR-3 ovarian
HS 578T breast = system: HS 578T breast
NCI/ADR-RES ovarian = system: NCI/ADR-RES ovarian
T-47D breast = system: T-47D breast
BT-549 breast = system: BT-549 breast
MDA-MB-435 melanoma = system: MDA-MB-435 melanoma
SW-620 colon = system: SW-620 colon
MCF7 breast = system: MCF7 breast
HCT-116 colon = system: HCT-116 colon
HCC-2998 colon = system: HCC-2998 colon
KM12 colon = system: KM12 colon

Structure (SMILES) | growth (SR leukemia) | growth (RPMI-8226 leukemia) | growth (OVCAR-8 ovarian) | growth (OVCAR-5 ovarian) | growth (OVCAR-4 ovarian) | growth (SK-OV-3 ovarian) | growth (IGROV1 ovarian) | growth (OVCAR-3 ovarian) | growth (HS 578T breast) | growth (NCI/ADR-RES ovarian) | growth (T-47D breast) | growth (BT-549 breast) | growth (MDA-MB-435 melanoma) | growth (SW-620 colon) | growth (MCF7 breast) | growth (HCT-116 colon) | growth (HCC-2998 colon) | growth (KM12 colon)
O=C1Nc2c(ccc(Cl)c2Cl)/C1=C/c1cc(Br)c(O)c(Br)c1 | 39.3% | 14.8% | 51.4% | 87.1% | 64.9% | 63% | 47% | 27.3% | 43.5% | 32.4% | 54.8% | 29.2% | -29.4% (active) | 36.1% | 52.8% | 58.4% | 68.7% | 32.5%
CC/C=C\C[C@H](F)C/C=C1/C(=O)C=C[C@@H]1C/C=C\CCCC(=O)O | -13.2% (active) | -3.41% (active) | 11.2% | 86.1% | 83.6% | 86.4% | 65.4% | 26.9% | 84% | 9.24% (active) | 71.9% | 68.8% | 21.6% | 30.9% | 22.6% | -15.7% (active) | 81.9% | 22.3%
CCCCCCCCCCCCCCCCCCNC(=O)[C@H]1CSC(c2ccc(F)c(OC)c2)N1 (some centres undefined) | -42.1% (active) | -49.3% (active) | -28.2% (active) | -87.9% (active) | -3.83% (active) | 10.5% | -6.12% (active) | -85.6% (active) | -30.7% (active) | -42.6% (active) | -72.3% (active) | -75.9% (active) | -92.7% (active) | -74.5% (active) | -71.7% (active) | -85.5% (active) | -91.4% (active) | -72.3% (active)
CC/C(=C(\c1ccc(O)cc1)c1ccc(OCCN(C)CCN(C)C(=O)CCCCC(=O)c2c(C)[nH]c(/C=C3\N=C(c4ccc[nH]4)C=C3OC)c2C)cc1)c1ccccc1 | 9.77% (active) | 63.1% | 85.4% | 108% | 77.7% | 123% | 89.5% | 89.4% | 97.8% | 97.4% | 62.4% | 91.5% | 88% | 88% | 41.3% | 56.3% | 97% | 68.6%
Cc1ccc(/C=C2\Oc3cc(OCC(=O)c4ccc(Cl)cc4)ccc3C2=O)cc1 | 94.7% | 248% | 92.9% | 102% | 119% | 115% | 57.1% | 94.9% | 95.4% | 102% | 97.9% | 110% | 104% | 97.1% | 119% | 89.5% | 92.6% | 104%
O=C(Nc1nc(-c2ccccc2)cc(-c2ccc(Cl)cc2)n1)c1ccncc1 | 108% | 92.3% | 100% | 104% | 90.2% | 94.6% | 95.3% | 98.6% | 100% | 89.1% | 83% | 101% | 96.8% | 90.9% | 84.6% | 87.6% | 102% | 100%
CCOC(=O)c1cnc2ccc(Br)cc2c1Nc1cccc(S(=O)(=O)NC)c1 | 124% | 110% | 101% | 100% | 82.4% | 96.2% | 89.5% | 104% | 95.8% | 80.4% | 86% | 101% | 105% | 91.9% | 91.3% | 84.7% | 97% | 98.7%
Cc1cc(-c2nc3ccccc3s2)ccc1NC(=O)COc1ccc(Cl)cc1 | 87.5% | 72.1% | 105% | 65.5% | 56.5% | 104% | 31.6% | 120% | 117% | 93.3% | 18.9% | 105% | 113% | 106% | 17.5% | 76.7% | 91.8% | 118%
C[C@]12C[C@@H](c3ccoc3)OC(=O)[C@@H]1CC[C@]1(C)[C@@H]2CC[C@@H](O)[C@]1(C)O | 74.5% | 101% | 104% | 137% | 128% | 105% | 102% | 112% | 81.1% | 104% | 82.6% | 106% | 57.4% | 63.2% | 108% | 90.5% | 95.8% | 102%
COC(/C=C/c1ccc([N+](=O)[O-])cc1)OC | 31.6% | 70% | 84.4% | 99.8% | 96.6% | 110% | 89% | 120% | 122% | 96% | 52% | 118% | 96.8% | 85.2% | 77.2% | 27.3% | – | 110%
Nc1cc(O)cc2cccnc12 | 73% | 68.9% | 80.9% | 107% | 105% | 83.4% | 53.4% | 88.8% | 121% | 87.3% | 83.9% | 87% | -9.72% (active) | 79.7% | 55.8% | 80.3% | 100% | 99.8%
O=[N+]([O-])c1cccc(-c2nc3sccn3c2-c2ccnc(NCCCNS(=O)(=O)c3cccc(F)c3)n2)c1 | 13.2% | -32.5% (active) | -5.3% (active) | 66.2% | -12.2% (active) | 44.6% | 3.18% (active) | -2.65% (active) | 31.2% | -20.8% (active) | -13.4% (active) | -16.8% (active) | -19.4% (active) | 22.9% | -18.9% (active) | 7.77% (active) | 65.6% | -10.6% (active)
COc1ccc(-c2cc(/C=C3\C(=O)Nc4ccc(Cl)cc43)[nH]n2)cc1 | 10.6% | 61.6% | 67.5% | 92.5% | 101% | 60% | 17.7% | 31.6% | 68.6% | 34.2% | 47.4% | 55.4% | -27.4% (active) | 26.9% | 17% | 26.8% | 94.3% | 43.8%
COc1cccc(/C=C2/C(=O)N(Cc3ccco3)SC2=S)c1OC | -0.493% (active) | 74.2% | 81.1% | 103% | 102% | 97.8% | 104% | 110% | 109% | 103% | 81.2% | 89.7% | 84.6% | 98.4% | 47.3% | 86.4% | 108% | 92.2%
CCN(CC)Cc1cc(Nc2c3ccccc3nc3cc(Cl)ccc23)ccc1O | -37.1% (active) | -21.1% (active) | -60.1% (active) | -15.3% (active) | -97.8% (active) | -2.76% (active) | 2.96% (active) | -92.2% (active) | -30.9% (active) | -38.5% (active) | -68.2% (active) | -58% (active) | -92.7% (active) | -41% (active) | -60.7% (active) | -43% (active) | -100% (active) | -30% (active)
COc1ccc(CN(c2ccc(C)cc2)C2OC(=O)c3ccccc32)cc1OC (centres undefined) | 83.8% | 93.9% | 108% | 89.7% | 103% | 118% | 116% | 113% | 102% | 96.3% | 95.2% | 106% | 100% | 99.2% | 92.5% | 105% | 102% | 102%
CC(C)n1cc2c(N)ncnc2n1 | 97.5% | 107% | 108% | 109% | 95.5% | 106% | 107% | 104% | 105% | 107% | 93.9% | 101% | 98.6% | 110% | 102% | 102% | – | 111%
